# PubChem BioAssay (Tox21)
# Where “and” joins values, the source holds several entries; their conditions need not be identical. Identical values can stand only once. Inconclusive results are not listed. Entries that show only a call come without a potency. Calls of active or inactive are those of the source. Unless noted, calls come from the whole dose curve.
# What was measured:
# [1] = Nuclear factor erythroid 2-related factor 2/antioxidant responsive element (Nrf2/ARE) small molecule agonists: qHTS cell viability counter screen in human keratinocytes (AID 1919968; active = well fitted curve in the direction sought with a large enough effect in the repeat runs; an effect the other way counts as inactive or inconclusive; note: nearly all actives have a fitted effect of over 55% in size; note: potency is the fitted concentration of half-maximal effect)
# Outline: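 Cells of the KeratinoSens line were plated at 1,500 per well and left for 5 h before compound transfer from DMSO stocks. After a 23 h incubation (37 C, 5% CO2), CellTiter-Fluor was added. Signal was taken as fluorescence intensity 1 h later.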
# [2] = molecular target: KiSS-1 receptor (Homo sapiens) (UniProt Q969F8); experiment: Human kisspeptin (KISS1R) small molecule agonists, calcium flux assay in KISS1R-HEK293 cells (AID 1920064; active = well fitted curve in the direction sought with a large enough effect in the repeat runs; an effect the other way counts as inactive or inconclusive)
# Outline: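 Cell line: HEK293, stable human KISS1R. Dye loading 1 h at 37 C after 18 h culture. Read: kinetic fluorescence, 480/540 nm, 3 min at 1 s intervals.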
# [3] = G protein-coupled receptor (GPCR) small molecule agonists, calcium flux assay: HEK293 wild type cell line counter screen (AID 1920065)
# Outline: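 Tox21 10K compounds, 15 concentrations each in triplicate, pin-transferred in DMSO onto dye-loaded cells; kinetic read at 480/540 nm for 3 min, 1 s intervals.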
# [4] = p53 small molecule agonists, cell-based qHTS assay with human liver microsomes (AID 1963577);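 note: p53 response element beta-lactamase reporter cells with liver microsomes plus NADPH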
# Outline: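 Metabolically competent format: test substances, human liver microsomes and NADPH (both 0.5 mg/mL final) incubated with p53RE-bla cells 16 h at 37 C. Beta-lactamase reporter signal then quantified by fluorescence.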
# [5] = p53 small molecule agonists, cell-based qHTS assay with rat liver microsomes (AID 1963578)
# Outline: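 Each plate received p53RE-bla cells, then compound, then rat liver microsomes and NADPH (both 0.5 mg/mL final). Plates were held 16 h at 37 C, and beta-lactamase activity was detected with LiveBLAzer over 2 h.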
# [6] = p53 small molecule agonists, cell-based qHTS assay with human liver microsomes: qHTS cell viability counter screen (AID 1963579); note: nearly all actives have a fitted effect of over 45% in size
# Outline: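 Tox21 library compounds, delivered from DMSO stocks, were tested on p53RE-bla cells together with 0.5 mg/mL human liver microsomes and 0.5 mg/mL NADPH (final) over 16 h at 37 C; CellTiter-Glo luminescence served as the cytotoxicity measure.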
# [7] = p53 small molecule agonists, cell-based qHTS assay with rat liver microsomes: qHTS cell viability counter screen (AID 1963580); note: nearly all actives have a fitted effect of over 45% in size
# Outline: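 Cytotoxicity counter screen: intracellular ATP measured by CellTiter-Glo luminescence in the same wells as the beta-lactamase reporter read, on HCT-116 p53RE-bla cells exposed 16 h at 37 C to compounds with rat liver microsomes and NADPH, each 0.5 mg/mL final.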
# [8] = p53 small molecule agonists, cell-based qHTS assay: qHTS cell viability counter screen (AID 1963581); note: nearly all actives have a fitted effect of over 45% in size; note: potency is the fitted concentration of half-maximal effect
# Outline: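 ATP content measured by luminescence in HCT-116 p53RE-bla cells treated 16 h at 37 C, same wells as the reporter screen.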
# [9] = p53 small molecule agonists, cell-based qHTS assay (AID 1963582; active = well fitted activation curve with a large enough effect in the signal ratio in the repeat runs, not every such curve was filed as active; the % refers to the signal ratio)
# Outline: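 16 h compound exposure (37 C) of p53 response element–bla cells, preceded by 5 h recovery at 37 C/5% CO2; read-out via LiveBLAzer B/G FRET substrate, 2 h RT, fluorescence intensity.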
# [10] = molecular target: 5-hydroxytryptamine receptor 2A (Homo sapiens) (UniProt P28223); experiment: 5-hydroxytryptamine receptor 2A (HTR2A) small molecule antagonists, cell-based qHTS assay (AID 1963586); note: nearly all actives have a fitted effect of over 45% in size
# Outline: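 CHO cells stably expressing human HTR2A were plated for 18 h at 37 C, then loaded with calcium dye for 1 h. Compounds were preincubated 5 min at room temperature before DOI (4 nM solution) was added. Kinetic fluorescence was read for 3 min.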
# [11] = molecular target: Muscarinic acetylcholine receptor M1 (Homo sapiens) (UniProt P11229); experiment: Cholinergic receptor muscarinic 1 (CHRM1) small molecule antagonists, cell-based qHTS assay (AID 1963588); note: nearly all actives have a fitted effect of over 40% in size; note: potency is the fitted concentration of half-maximal effect
# Outline: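 Compounds were tested at 15 concentrations in three independent runs. Dye-loaded CHRM1-CHO cells were exposed 5 min at room temperature before stimulation by acetylcholine added at 50nM. Intracellular calcium was read kinetically on FDSS for 3 min.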
# [12] = molecular target: Muscarinic acetylcholine receptor M1 (Homo sapiens) (UniProt P11229); experiment: Cholinergic receptor muscarinic 1 (CHRM1) small molecule agonists, cell-based qHTS assay (AID 1963589); note: nearly all actives have a fitted effect of over 35% in size; note: potency is the fitted concentration of half-maximal effect
# Outline: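 Homogeneous fluorescence calcium flux, agonist mode. Human M1-expressing CHO cells; compound dosed at 15 concentrations, three independent runs; signal sampled every 1 sec.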
# [13] = cAMP Responsive Elements (CRE) small molecule agonists, cell-based qHTS assay (AID 1963590)
# Outline: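 HEK 293T cells stably bearing CRE-bla were plated at 2,000 cells per well and rested 18 h. Compounds, positive controls or DMSO were added for 3 h at 37 C. LiveBLAzer B/G substrate was then loaded for 2 h at room temperature.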
# [14] = cAMP Responsive Elements (CRE) small molecule antagonists, cell-based qHTS assay (AID 1963591; active = well fitted inhibition curve with a large enough effect in the signal ratio in the repeat runs, not every such curve was filed as active; the % refers to the signal ratio)
# Outline: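 First, CRE-bla HEK293T cells settled 18 h at 37 C. Next, compound and 0.25 uM final NKH477 were applied for 3 h. Last, LiveBLAzer B/G substrate was loaded for 2 h at room temperature.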
# [15] = molecular target: Beta-2 adrenergic receptor (Homo sapiens) (UniProt P07550); experiment: Adrenergic beta2 receptor (ADRB2) small molecule antagonists, cell-based qHTS assay (AID 1963592); note: series mostly up to about 92 µM; nearly all actives have a fitted effect of over 50% in size
# Outline: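 Assay format: CHO-ADRB2 cells, 18-20hr seeding at 37C/5% CO2, then compound plus 1nM isoproterenol agonist mix for 0.5hr RT. Homogeneous time-resolved fluorescence cAMP detection after 1hr, expressed as 665/615 nm ratio.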
# [16] = molecular target: Beta-2 adrenergic receptor (Homo sapiens) (UniProt P07550); experiment: Adrenergic beta2 receptor (ADRB2) small molecule agonists, cell-based qHTS assay (AID 1963593);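 note: CHO cells stably overexpressing human ADRB2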
# Outline: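 CHO cells stably over-expressing ADRB2 were plated overnight at 37C, then dosed with compounds plus a stimulation mix containing 100uM IBMX and 25uM Ro-20-1724 for 0.5hr at room temperature. cAMP was measured by HTRF competition, 1hr.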
# [17] = molecular target: D(2) dopamine receptor (Homo sapiens) (UniProt P14416); experiment: Dopamine D2 receptor (DRD2) small molecule agonists, cell-based qHTS assay (AID 1963594); note: nearly all actives have a fitted effect of over 35% in size
# Outline: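 HEK293 cells stably expressing human DRD2, pre-treated with PDE inhibitor Ro20-1724 (0.1 mM final) and compound 10 min at room temperature, then stimulated with NKH477 (200nM […]) for 30 min. cAMP read by HTRF (665/620 nm).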
# [18] = molecular target: D(2) dopamine receptor (Homo sapiens) (UniProt P14416); experiment: Dopamine D2 receptor (DRD2) small molecule antagonists, cell-based qHTS assay (AID 1963595; active = well fitted inhibition curve with a large enough effect in the signal ratio in the repeat runs, with a control signal flat; the % refers to the signal ratio)
# Outline: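 In this cell-based antagonist screen, compounds act for 10 min at room temperature before a 30 min challenge with 12 nM quinpirole and 200 nM NKH477. cAMP is quantified by HTRF competition in DRD2-HEK293 cells containing 0.1 mM Ro20-1724.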
# [19] = molecular target: Gonadotropin-releasing hormone receptor (Homo sapiens) (UniProt P30968); experiment: Human gonadotropin-releasing hormone receptor (GnRHR) small molecule agonists, calcium flux assay in GnRHR-HEK293 cells (AID 1920063); note: nearly all actives have a fitted effect of over 35% in size
# Outline: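 Compounds dissolved in DMSO are pin-transferred onto dye-loaded GnRHR-HEK293 cells, which were seeded 18 h before at 37 C/5% CO2. Calcium signal is read as fluorescence intensity at 1 s intervals for 3 min.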
# [20] = molecular target: 5-hydroxytryptamine receptor 2A (Homo sapiens) (UniProt P28223); experiment: 5-hydroxytryptamine receptor 2A (HTR2A) small molecule agonists, cell-based qHTS assay (AID 1963587); note: nearly all actives have a fitted effect of over 30% in size; note: potency is the fitted concentration of half-maximal effect
# Outline: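 CHO cells stably expressing human HTR2A, plated 18 h, loaded with calcium dye 1 h at 37 C. Agonist mode: compounds added and intracellular calcium fluorescence recorded kinetically for 2 min at 1 sec intervals.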
# Chain of Muscarinic acetylcholine receptor M1 (Homo sapiens) (P11229 whole entry, looked up): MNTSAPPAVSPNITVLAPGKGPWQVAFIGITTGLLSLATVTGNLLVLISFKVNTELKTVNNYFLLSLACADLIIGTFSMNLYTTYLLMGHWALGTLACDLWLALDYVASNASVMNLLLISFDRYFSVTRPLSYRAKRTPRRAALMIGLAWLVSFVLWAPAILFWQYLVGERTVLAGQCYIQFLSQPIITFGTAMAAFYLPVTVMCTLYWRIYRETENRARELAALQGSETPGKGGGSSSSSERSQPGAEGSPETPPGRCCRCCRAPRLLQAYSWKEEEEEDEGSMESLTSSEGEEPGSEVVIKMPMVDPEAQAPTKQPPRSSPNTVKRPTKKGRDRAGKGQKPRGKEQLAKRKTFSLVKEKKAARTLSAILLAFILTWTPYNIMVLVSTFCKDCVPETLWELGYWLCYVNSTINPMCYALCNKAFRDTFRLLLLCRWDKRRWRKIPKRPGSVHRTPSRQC
# Chain of D(2) dopamine receptor (Homo sapiens) (P14416 whole entry, looked up): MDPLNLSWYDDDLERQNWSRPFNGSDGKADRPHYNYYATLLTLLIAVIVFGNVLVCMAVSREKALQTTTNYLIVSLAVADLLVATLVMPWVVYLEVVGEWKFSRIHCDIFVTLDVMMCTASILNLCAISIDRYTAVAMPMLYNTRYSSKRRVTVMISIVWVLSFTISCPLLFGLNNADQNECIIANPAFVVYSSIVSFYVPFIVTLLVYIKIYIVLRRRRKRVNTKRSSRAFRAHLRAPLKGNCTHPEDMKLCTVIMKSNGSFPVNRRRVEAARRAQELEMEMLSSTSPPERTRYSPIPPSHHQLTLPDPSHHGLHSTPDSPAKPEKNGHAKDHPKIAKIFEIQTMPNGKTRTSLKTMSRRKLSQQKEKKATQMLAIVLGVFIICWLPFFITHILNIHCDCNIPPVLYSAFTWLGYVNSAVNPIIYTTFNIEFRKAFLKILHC
# Chain of KiSS-1 receptor (Homo sapiens) (Q969F8 whole entry, looked up): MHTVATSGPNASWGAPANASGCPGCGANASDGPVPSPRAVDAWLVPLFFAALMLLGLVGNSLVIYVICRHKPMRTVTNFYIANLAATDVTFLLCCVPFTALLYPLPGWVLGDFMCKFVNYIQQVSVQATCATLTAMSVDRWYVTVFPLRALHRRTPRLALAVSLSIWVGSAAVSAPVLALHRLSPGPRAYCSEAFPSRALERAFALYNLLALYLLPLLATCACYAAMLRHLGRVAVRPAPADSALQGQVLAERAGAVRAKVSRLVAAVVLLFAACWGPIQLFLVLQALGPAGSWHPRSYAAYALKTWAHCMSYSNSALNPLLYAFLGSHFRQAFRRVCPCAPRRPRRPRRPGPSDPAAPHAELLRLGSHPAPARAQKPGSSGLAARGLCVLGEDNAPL
# Chain of Gonadotropin-releasing hormone receptor (Homo sapiens) (P30968 whole entry, looked up): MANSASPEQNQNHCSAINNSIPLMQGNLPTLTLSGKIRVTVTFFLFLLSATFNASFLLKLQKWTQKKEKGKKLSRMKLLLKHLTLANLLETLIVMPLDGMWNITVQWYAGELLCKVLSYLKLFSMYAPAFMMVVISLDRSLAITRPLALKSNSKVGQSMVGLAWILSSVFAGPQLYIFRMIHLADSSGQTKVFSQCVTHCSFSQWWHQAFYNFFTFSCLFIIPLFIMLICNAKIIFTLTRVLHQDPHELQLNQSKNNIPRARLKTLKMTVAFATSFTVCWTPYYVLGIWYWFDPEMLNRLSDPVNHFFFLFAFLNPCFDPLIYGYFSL
# Chain of 5-hydroxytryptamine receptor 2A (Homo sapiens) (P28223 whole entry, looked up): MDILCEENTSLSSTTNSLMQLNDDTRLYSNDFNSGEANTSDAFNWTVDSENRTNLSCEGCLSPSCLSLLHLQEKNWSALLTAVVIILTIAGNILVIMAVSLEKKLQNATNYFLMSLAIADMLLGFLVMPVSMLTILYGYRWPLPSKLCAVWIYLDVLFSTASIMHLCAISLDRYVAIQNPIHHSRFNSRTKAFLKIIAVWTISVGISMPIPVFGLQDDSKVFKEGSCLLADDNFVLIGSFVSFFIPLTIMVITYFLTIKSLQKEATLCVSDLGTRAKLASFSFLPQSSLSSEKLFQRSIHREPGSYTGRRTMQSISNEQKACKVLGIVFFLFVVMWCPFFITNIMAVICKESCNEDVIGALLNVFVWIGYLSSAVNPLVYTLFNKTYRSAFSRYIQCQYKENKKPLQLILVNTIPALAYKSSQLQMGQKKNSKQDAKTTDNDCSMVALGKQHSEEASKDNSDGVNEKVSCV
# Chain of Beta-2 adrenergic receptor (Homo sapiens) (P07550 whole entry, looked up): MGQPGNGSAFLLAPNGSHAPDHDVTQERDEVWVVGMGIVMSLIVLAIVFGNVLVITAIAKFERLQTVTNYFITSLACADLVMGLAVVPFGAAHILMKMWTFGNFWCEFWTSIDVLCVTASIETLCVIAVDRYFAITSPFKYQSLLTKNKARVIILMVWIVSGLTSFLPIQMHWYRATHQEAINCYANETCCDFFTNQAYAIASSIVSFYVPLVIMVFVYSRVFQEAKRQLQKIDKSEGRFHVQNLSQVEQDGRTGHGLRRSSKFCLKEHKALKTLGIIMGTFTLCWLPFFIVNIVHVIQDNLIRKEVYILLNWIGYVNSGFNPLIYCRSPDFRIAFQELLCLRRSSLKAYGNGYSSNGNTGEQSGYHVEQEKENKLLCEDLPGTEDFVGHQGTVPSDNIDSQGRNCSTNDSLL
SMILES,Potency [1],Potency [2],Potency [3],Potency [4],Potency [5],Potency [6],Potency [7],Potency [8],Potency [9],Potency [10],Potency [11],Potency [12],Potency [13],Potency [14],Potency [15],Potency [16],Potency [17],Potency [18],Potency [19],Potency [20]
CCc1nc(N)nc(N)c1-c1ccc(Cl)cc1,inactive,inactive,inactive,inactive,inactive,inactive,inactive,13.1 µM (active),inactive,inactive,inactive,inactive,inactive,inactive,inactive,inactive,inactive,inactive,,
Oc1cccc(O)c1,inactive,inactive,inactive,inactive,inactive,inactive,inactive,inactive,inactive,inactive,inactive,inactive,inactive,inactive,inactive,,inactive,inactive,inactive,inactive
CCCCCCCCCCCCCC[N+](C)(C)C,52.7 µM (active) and 38.5 µM (active) and 2.37 µM (active),inactive,inactive,,inactive,inactive,inactive,inactive,inactive,,941 nM (active) and 818 nM (active),10.7 µM (active),,,inactive,inactive,inactive,inactive,,48.9 µM (active)
CCc1cc(C(N)=S)ccn1,inactive,inactive,inactive,inactive,inactive,inactive,inactive,inactive,inactive,inactive,inactive,inactive,inactive,inactive,inactive,inactive,inactive,inactive,inactive,inactive
CCC(=O)O,inactive,,inactive,inactive,inactive,inactive,inactive,inactive,inactive,inactive,inactive,inactive,inactive,inactive,inactive,inactive,inactive,inactive,,inactive
NC(=O)OCC(COC(N)=O)c1ccccc1,inactive,inactive,inactive,inactive,inactive,inactive,inactive,inactive,inactive,inactive,inactive,inactive,inactive,inactive,inactive,inactive,inactive,inactive,inactive,inactive
Clc1ccccn1,inactive,inactive,inactive,inactive,inactive,inactive,inactive,inactive,inactive,,,inactive,inactive,inactive,inactive,inactive,inactive,inactive,,inactive
